These results are taken from PubChem BioAssay (EPA / NIEHS).

Activity calls are given as the source filed them. How the source made its calls: active means hit-call score of the fitted dose curve at least 0.9, where 1 is the maximum; inactive means score below 0.9.

A word on the AC50: it is the midpoint of the concentration-response curve, whichever way the signal moves.

Read-out in this test: solute carrier (SLC22A1), SLC22A1 (gene 6580)
Briefly: LTEA_HepaRG_SLC22A1: Life Technologies and Expression Analysis (LTEA) Assay for solute carrier (SLC22A1) using HepaRG (AID 2283524).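 On AC50: TaqMan qRT-PCR normalized to ACTB GAPDH and POLR2A housekeeping genes.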 The settings on record: mRNA level, 48 h; actives raise or lower the signal. As for the experimental part: LTEA_HepaRG is a cell based, multiplexed-readout assay that uses HepaRG, a human liver cell line, with measurements taken at 48 hours after chemical dosing on a 96-well plate.LTEA_HepaRG_SLC22A1 is one of 102 assay component(s) measured in the LTEA HepaRG cell culture assay. It is a marker of NR mediated transport.Data from the assay component LTEA_HepaRG_SLC22A1 was analyzed into 1 endpoint. This assay endpoint, LTEA_HepaRG_SLC22A1, was analyzed with bidirectional fitting relative to DMSO as the negative control and baseline of activity. Using a type of inducible reporter, measures of mRNA induction for gain or loss-of-signal activity can be used to understand regulation of transcription factor activity. To generalize the intended target to other relatable targets, this assay endpoint is annotated to the transporter intended target family, where the subfamily is organic cation transporter.
A total of 1060 chemcials from the ToxCast library were tested in eight-point concentration-response experiments. Cell culture and cytotoxicity assays were conducted at Thermo Fisher Scientific's Custom Services facility (Madison, WI). A single lot of human HepaRG cells (Thermo Fisher Scientific, Frederick, MD) was used for the cell culture experiments. 96-well format collagen type I coated plates of human HepaRG cells were prepared using established methods. Briefly, cryopreserved HepaRG cells were thawed, plated at a density of approximately 100,000 cells/well in HepaRG Thaw, Plate, and General Purpose media (HPRG770, Thermo Fisher Scientific), and incubated for 48 hours. 0.5% DMSO was selected as vehicle control to balance the requisite need of DMSO in HepaRG cultures to maintain differentiation (for example, baseline metabolism, proportions of hepatocytes vs. cholangiocytes), while enabling further hepatic receptor pathway activation (for example, PXR and CAR) in response to chemical exposure. 48 hours after plating, the culture medium was replaced with HepaRG Serum-Free Incudtion Media. Cells were exposed to each test chemical in duplicate and maintained in CO2 incubators for another 48 hours. Chemical plates were thawed to room temperature and 200x concentrations of treatment groups were prepared. 8-point conentration-reponse curves were made with the highest exposure at 100 uM, followed by half-log dilutions, all in 0.5% DMSO. Each test plate contained variouse controls, induction positive controls (1mM phenobarbital), cytotoxicity positive controls ([…] aflatoxin B1), vehicle controls (0.5% DMSO), and total lysis controls (0.5% DMSO). Cell morphology images were taken using an Essen IncuCyte FLR automated microscope, with six 96-well plates imaged in about 24 minutes. Images were captured and exported and JPEG files. Spent culture media was transfered to black-well plates for the LDH assay, and remaining media was sorted at -80 C for later use. Cells were treated with RLT buffer and frozen until shipped for gene expression analysis. Total RNA was isolated from the cell suspension in 75 uL of Buffer RLT (Qiagen, Germantown, MD 20874) by Quintiles/Expression Analysis (Durham, NC) using a custom isolation procedure. Total RNA from each plate well was transferred to a preamplification plate. Fluidigm's 96.96 Dynamic ArrayTM (Fluidigm, Amsterdam, the Netherlands) technology was used for gene expression analyses by quantitative reverse transcription polymerase chain reaction (qRT-PCR, performed by Quintiles/Expression Analysis, Durham, NC)89. Standard TaqManTM Assays (Applied Biosystems/ThermoFisher Scientific, Foster City, CA) were used to assess the expression of 93 genes selected based on their selectivity and sensitivity to important hepatic receptors known to be modulated by environmental chemicals; importance in human hepatocyte functionality; and hepatotoxicity. […]
Consider `Nc1c(Cl)c(F)nc(OCC(=O)O)c1Cl`, for which the outcome was inactive.
As to `CSC(=O)c1c(C(F)F)nc(C(F)(F)F)c(C(=O)SC)c1CC(C)C`, the concentration at half-maximal activity (AC50) is 90 µM (active).
On the same count and under the same terms, for `COC(=O)N(C(=O)N1CO[C@@]2(C(=O)OC)Cc3cc(Cl)ccc3C2=N1)c1ccc(OC(F)(F)F)cc1` the value was 47.9 µM (active).
On to `O=C(Nc1ccccc1-c1ccc(Cl)cc1)c1cccnc1Cl`, for which the call was inactive.
On to `CS(=O)(=O)c1cc(C(F)(F)F)ccc1C(=O)c1cnoc1C1CC1`, for which the result was inactive.
The same measure, in the same setting: the result for `COP(=S)(OC)Oc1ccc([N+](=O)[O-])c(C)c1` reads “inactive”.
Still for that read-out and setting: the result for `CNC(=O)Oc1cccc2ccccc12` reads “inactive”.
Take `CCCCC(O)(Cn1cncn1)c1ccc(Cl)cc1Cl` (stereo not given): the AC50 is 73.6 µM (active).
`CC(C)N1C(=O)N(c2ccccc2)CSC1=NC(C)(C)C`: the AC50 was 81.4 µM (active).
As for `Cc1cnc(C2=NC(C)(C(C)C)C(=O)N2)c(C(=O)O)c1` (stereo not given), the compound was called inactive.
Same read-out and setting: for `CCCCOCN(C(=O)CCl)c1c(CC)cccc1CC` the value was “inactive”; for `Cc1ccc(N=CN(C)C=Nc2ccc(C)cc2C)c(C)c1`, “inactive”.
The same measure, in the same setting: for `COCc1cnc(C2=NC(C)(C(C)C)C(=O)N2)c(C(=O)O)c1` (stereo not given) the value was “inactive”.
With `COCC(C)N(C(=O)CCl)c1c(C)csc1C` (stereo not given), the half-maximal activity concentration (AC50) is 73.3 µM (active).
The same measure, in the same setting: for `CCOc1nc(F)cc2nc(S(=O)(=O)Nc3c(Cl)cccc3Cl)nn12` the value was 50 µM (active).
Turning to `COP(=S)(OC)SCn1nnc2ccccc2c1=O`, the result was inactive.
As for `CCNC(=O)NC(=O)C(C#N)=NOC`, the AC50 was 74.2 µM (active).
The same measure, in the same setting: for `N#Cc1c[nH]cc1-c1cccc2c1OC(F)(F)O2` the value was 40.7 µM (active).
On to `CNC(=O)N(C)c1nnc(C(C)(C)C)s1`, for which the call was inactive.
As to `C=CCOC(=O)C(C)(C)OC(=O)c1cc(-n2c(=O)cc(C(F)(F)F)n(C)c2=O)ccc1Cl`, the compound was called inactive.
On the same count and under the same terms, for `COC(=O)NS(=O)(=O)c1ccc(N)cc1` the value was “inactive”; for `CC1(C)CCC(=Cc2ccc(Cl)cc2)C1(O)Cn1cncn1` (stereo not given), “inactive”; for `COc1ccc(-c2ccccc2)cc1NNC(=O)OC(C)C`, “inactive”.
The same measure, in the same setting: for `Cc1nc(N(C)C)nc(OC(=O)N(C)C)c1C` the value was “inactive”.
Still for that read-out and setting: the result for `O=P(O)(O)CCCl` reads “inactive”.
As for `CCCC(=NOCC)C1=C(O)CC(CC(C)SCC)CC1=O` (stereo not given), the call was inactive.
`CC(C)NC(=O)N1CC(=O)N(c2cc(Cl)cc(Cl)c2)C1=O`: the AC50 was 21.3 µM (active).
Turning to `Nc1c(Cl)c(Cl)nc(C(=O)O)c1Cl`, the compound was classed as inactive.
The same measure, in the same setting: for `O=C1C2CC=CCC2C(=O)N1SC(Cl)(Cl)Cl` (stereo not given) the value was “inactive”; for `COCC(=O)N(c1c(C)cccc1C)C(C)C(=O)OC` (stereo not given), “inactive”; for `CCN(CC)c1nc(C)cc(OP(=S)(OC)OC)n1`, “inactive”.
Regarding `CC(C)(C)C(=O)C(Oc1ccc(Cl)cc1)n1cncn1` (stereo not given), the result was inactive.
On the same count and under the same terms, for `CC1(C)CON(Cc2ccccc2Cl)C1=O` the value was “inactive”; for `CC1(C)C(C=C(Cl)Cl)C1C(=O)OC(C#N)c1cccc(Oc2ccccc2)c1` (stereo not given), “inactive”; for `COc1cc(OC)nc(NC(=O)NS(=O)(=O)c2ncccc2OCC(F)(F)F)n1`, “inactive”.
In the case of `COc1cc(Cl)c(OC)cc1Cl`, the call was inactive.
Same read-out and setting: the result for `O=c1n(Cl)c(=O)n(Cl)c(=O)n1Cl` reads “inactive”.
With `CCOc1nc(C(Cl)(Cl)Cl)ns1`, the AC50 was 1.34 µM (active).
In the case of `N#CN=C1SCCN1Cc1ccc(Cl)nc1`, the compound was called inactive.
Same read-out and setting: for `CC(C)N1C(=O)c2ccccc2NS1(=O)=O` the value was “inactive”.
